In general, AC50 refers to the midpoint of the concentration-response curve, whichever way the signal moves.

Each structure is given as a SMILES string. Calls of active or inactive are those of the source. The calls were made as follows: active = hit-call score of the fitted dose curve at least 0.9, where 1 is the maximum; inactive = score below 0.9.

For this test, the system named is NCBI gene 447152. Kind of test: CCTE_GLTED_xIYD: CCTE's Xenopus Iodotyrosine Deiodinase (xIYD) Inhibition Assay, Great Lakes Toxicology and Ecology Division (GLTED) Lab. The method, then: CCTE_GLTED_xIYD is a cell-free, single-readout assay that uses Xenopus (frog) iodotyrosine deiodinase (xIYD) enzyme from liver microsomes. Assay is based on iodide release measured by the Sandell-Kolthoff method and is run in 96-well plate format with assay plates run in triplicate (n=3) with measurements taken at 3 hours after chemical dosing. Platewise-normalization was used based on positive control (3-Nitro-L-tyrosine, MNT) and negative/solvent controls (DMSO, NaOH).CCTE_GLTED_xIYD is the assay component measured from the CCTE_GLTED_xIYD assay. It measures substrate involved in regulation of catalytic activity using spectrophotometry. The assay measures the deiodination activity of Xenopus (frog) IYD on the substrate monoiodotyrosine (MIT). After 3h incubation of substrate, enzyme, and test chemical, the components are applied to a 96-well Dowex column. Free iodide is not retained by the column and is separated from interfering assay components. The free iodide is measured by the Sandell-Kolthoff reaction in which the rate of reduction of cerium (Ce+4 to Ce+3) by arsenic (As+3 to As+5) is increased by the presence of iodide. This is observed as the loss of yellow color in the reaction and the quantified by the change in absorbance at 420 nm. The change in reaction rate is proportional to the amount of iodide present.Data from the assay component CCTE_GLTED_xIYD was analyzed at the assay endpoint CCTE_GLTED_xIYD in the positive analysis fitting direction relative to DMSO as the negative control and baseline of activity. Using a type of enzyme reporter, loss-of-signal activity can be used to understand iodotyrosine deiodinase activity. To generalize the intended target to other relatable targets, this assay endpoint is annotated to the 'dehalogenase' intended target family, where the subfamily is 'iodotyrosine deiodinase'.
Human transthyretin (TTR) assay, developed at Great Lakes Toxicology and Ecology Division (GLTED) within the EPA's Center for Computational Toxicology and Exposure (CCTE), is designed to test the chemicals' ability to displace T4 from the TTR protein. TTR (0.125uM) is incubated in presence of test chemical for 2 hours during which disrupting chemicals displace ANSA from the TTR protein. Results read fluorescence at 380 excitation and 475 emission.
Consider `O=S(=O)(Cl)C(F)(F)C(F)(F)C(F)(F)C(F)(F)C(F)(F)C(F)(F)C(F)(F)C(F)(F)F`, for which the compound was called inactive. Turning to `O=C(O)C(F)(F)C(F)(F)C(F)(F)C(F)(F)C(F)(F)C(F)(F)C(F)(F)C(F)(F)Cl`, the concentration at half-maximal activity (AC50) is 38.9 µM (active). `O=S(=O)(O)C(F)(F)C(F)(F)C(F)(F)C(F)(F)C(F)(F)C(F)(F)C(F)(F)F`: the AC50 was 19.8 µM (active). For the compound `O=C(O)C(F)(F)OC(F)(F)C(F)(F)OC(F)(F)C(F)(F)OC(F)(F)C(F)(F)C(F)(F)C(F)(F)F`, the AC50 is 93.8 µM (active). With `O=P(O)(O)CCC(F)(F)C(F)(F)C(F)(F)C(F)(F)C(F)(F)C(F)(F)C(F)(F)C(F)(F)F`, the AC50 is 65.4 µM (active).

With `O=C(O)CCC(F)(F)C(F)(F)C(F)(F)C(F)(F)C(F)(F)C(F)(F)C(F)(F)F`, the outcome was inactive. Consider `N[C@@H](Cc1ccc(O)c([N+](=O)[O-])c1)C(=O)O`, for which the AC50 was 0.113 µM (active). Still for that read-out and setting: the value for `O=C(O)C(F)(F)C(F)(F)C(F)(F)C(F)(F)C(F)(F)C(F)(F)C(F)(F)C(F)(F)C(F)(F)C(F)F` was 64.2 µM (active). In the case of `O=C(Cl)C(F)(F)C(F)(F)C(F)(F)C(F)(F)C(F)(F)C(F)(F)C(F)(F)C(F)(F)F`, the compound was called inactive.

These data come from PubChem BioAssay AID2284323 (EPA ToxCast).
